The structures appear in SMILES notation.

In the test the target is Torsin-1A (Homo sapiens) (UniProt O14656). The test can be described thus: TOR1A wild-type binding on microarray – cell lysate, small-molecule microarray, lysate, 635/667 nm, primary screen (AID 1149). Particulars: COS7 hTOR1A-WT lysate, 635 nm fluorescence, higher = more signal.
Torsin-1A (Homo sapiens), sequence (O14656 whole entry, looked up): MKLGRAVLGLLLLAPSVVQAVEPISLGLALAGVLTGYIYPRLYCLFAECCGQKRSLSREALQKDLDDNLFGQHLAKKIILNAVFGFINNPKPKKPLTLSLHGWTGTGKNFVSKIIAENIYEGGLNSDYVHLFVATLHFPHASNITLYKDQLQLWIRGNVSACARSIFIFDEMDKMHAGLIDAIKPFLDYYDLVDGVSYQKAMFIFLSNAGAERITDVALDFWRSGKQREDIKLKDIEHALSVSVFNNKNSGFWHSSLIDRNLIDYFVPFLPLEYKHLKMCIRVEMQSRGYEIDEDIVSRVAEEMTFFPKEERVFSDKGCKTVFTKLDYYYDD
As to `CO[C@H]1COC(=O)[C@H](CCSC)NC(=O)CC=C[C@@H](C)[C@H](OC)COC(=O)[C@@H](OCc2ccccc2)C=C[C@@H]1C`, the composite z-score was found to be 1.78.

In turn, `COC(=O)[C@H](C)NC(=O)CCC1CC(OC(=O)NCCc2ccc(F)cc2)CC2(CCCC(COC(=O)NCCc3ccccc3OC)O2)O1` (stereo partly specified) displayed a composite z-score of 0.284.

On to `CC(C)CN1CCc2nc(-c3ccccc3)c3c(c2C1)CO[C@@H](C)C3`, for which the composite z-score was 0.0937.

Regarding `CC(C)[C@@H](OCc1ccccc1)[C@H](C)CON=C1[C@H]2CCn3c(=O)n(-c4ccccc4)c(=O)n3[C@H]2[C@H](O)[C@@H]2O[C@H]12`, the composite z-score came to 0.0645.

`CON=C(C)CCN1CCc2nc(-c3ccccc3)c(-c3ccccc3)cc2C1` gave a composite z-score of 0.254.

`COc1ccc(OC[C@H]2CN3[C@@H](CC[C@@H](C)[C@@H]3c3ccc(Br)cc3)C(=O)O2)cc1` gave a composite z-score of 0.357.

With `O=C(NN=C1C[C@@H](O)[C@@H](O)[C@@H]2[C@@H]3C(=O)N(c4ccc(F)cc4F)C(=O)[C@@H]3CC[C@H]12)OCc1ccccc1`, the composite z-score stood at 0.671.

For the molecule `COC(=O)[C@H](C)NC(=O)CCC1CC(OC(=O)NCc2cccc3ccccc23)CC2(CCCC(COC(=O)NCc3ccccc3)O2)O1` (stereo partly specified), the composite z-score came to 0.283.

Molecule `O=C1C2=CC[C@H]3C(=O)N(C4CCCCC4)C(=O)[C@H]3[C@H]2[C@H](O)[C@@H]2O[C@H]12` displayed a composite z-score of -0.695.

Molecule `C#CCCCON=C1C[C@@H](O)[C@@H](O)[C@@H]2[C@@H]3C(=O)N(C[C@@H]4CCCO4)C(=O)[C@@H]3CC[C@H]12` yielded a composite z-score of 0.372.

On to `O=C1[C@H]2CCn3c(=O)n(-c4ccccc4)c(=O)n3[C@H]2[C@H](O)[C@@H]2O[C@H]12`, for which the composite z-score amounted to 0.0097.

In turn, `CC(=O)OC[C@H]1O[C@H](CC=NOCC[C@@H]2C=C[C@H](OC(C)=O)[C@@H](COC(C)=O)O2)C=C[C@@H]1OC(C)=O` came in with a composite z-score of 1.06.

`CCCNC(=O)OC[C@H]1O[C@H](CCON=C[C@@H](C)[C@H](OCc2ccccc2)C(C)C)C=C[C@@H]1Oc1ccc(OC)cc1` showed a composite z-score of -0.0998.

`CC(CCC(=O)OC[C@H]1O[C@H](C#Cc2ccccc2)C=C[C@@H]1Oc1ccc(C)cc1)=NOC(C)CN1CCCCc2nc(C)c(C)cc21` (stereo partly specified) had a composite z-score of -0.453.

For `CCN1C(=O)[C@H]2[C@H]3[C@H](O)[C@H](O)CC(=NNC(=O)OCc4ccccc4)[C@H]3CC[C@H]2C1=O`, the composite z-score was -0.211.

In the case of `CO[C@@H](C(C)C)[C@@H](C)C1OC(=O)CC1O` (stereo partly specified), the composite z-score was -0.118.

On to `CC(C)=NOC(C)CN1CCCc2nc(C)c(C)cc21` (stereo unspecified), for which the composite z-score was determined as 0.111.

`CO[C@@H]1[C@H](O)CO[C@H]1C=Cc1ccccc1`: the composite z-score is -0.518.

Take `COc1ccc(O[C@H]2C=C[C@@H](C#Cc3ccccc3)O[C@@H]2CO)cc1`: the composite z-score is -0.0668.

In the case of `CC(CCC(=O)OC[C@H]1O[C@H](C#Cc2ccccc2)C=C[C@@H]1Oc1ccc(C)cc1)=NOC[C@@H](C)[C@H](OCc1ccccc1)C(C)C`, the composite z-score is -0.705.

`CC(CCN1CCc2nc(-c3ccccc3)c(-c3ccccc3)cc2C1)=NOC(C)CN1CCCc2nc(C)c(C)cc21` (stereo unspecified) showed a composite z-score of 0.373.

In turn, `CCOC(=O)[C@H](CC(C)C)NC(=O)CCC1CC(OC(=O)NCc2ccc3c(c2)OCO3)CC2(CCCC(COC(=O)NCCc3ccc(Cl)cc3)O2)O1` (stereo partly specified) showed a composite z-score of -0.157.

For `CC(=O)OC[C@H]1O[C@@H](ON=C(C)CCC(=O)OC[C@H]2O[C@H](C#Cc3ccccc3)C=C[C@@H]2Oc2ccc(C)cc2)[C@H](OC(C)=O)[C@@H](OC(C)=O)[C@@H]1OC(C)=O`, the composite z-score came to 0.513.

`CC(C)CON=C1C[C@@H](O)[C@@H](O)[C@@H]2[C@@H]3C(=O)N(c4ccc(F)cc4F)C(=O)[C@@H]3CC[C@@H]12`: the composite z-score was found to be 1.29.

Molecule `CCOC(=O)CCN1C(=O)[C@H]2[C@H]3[C@H](O)[C@H](O)CC(=NO[C@@H]4O[C@H](CO)[C@@H](O)[C@H](O)[C@H]4O)[C@H]3CC[C@H]2C1=O` displayed a composite z-score of 0.629.

As to `CCOC(=O)[C@H](Cc1ccccc1)NC(=O)CCC1CC(OC(=O)NCc2cccc3ccccc23)CC2(CCCC(COC(=O)NCCc3ccc(Cl)cc3)O2)O1` (stereo partly specified), the composite z-score was -0.162.

On to `CCN1C(=O)[C@H]2[C@H]3[C@H](O)[C@H](O)CC(=NOC[C@@H](O)COCc4ccco4)[C@H]3CC[C@H]2C1=O`, for which the composite z-score turned out to be 3.04.

Consider `C#CCCCON=C1C[C@@H](O)[C@@H](O)[C@@H]2[C@@H]3C(=O)N(C4CCCCC4)C(=O)[C@@H]3CC[C@@H]12`, for which the composite z-score was -0.0195.

Consider `COC(=O)[C@H](CCSC)NC(=O)CC=C[C@@H](C)CO`, for which the composite z-score was determined as 3.29.

The molecule `CCc1cc2c(nc1CC)CCN(CCC(C)=NO[C@@H]1O[C@H](COC(C)=O)[C@@H](OC(C)=O)[C@H](OC(C)=O)[C@H]1OC(C)=O)C2` came in with a composite z-score of 0.439.

`CO[C@H]1COC(=O)[C@H](C)COC(=O)[C@H](C)NC(=O)CC=C[C@H]1C` returned a composite z-score of 1.26.

`COC(=O)[C@H](C)NC(=O)CCC1CC(OC(=O)NCc2ccc3c(c2)OCO3)CC2(CCCC(COC(=O)NCCCN3CCCC3=O)O2)O1` (stereo partly specified) yielded a composite z-score of 0.447.

In turn, `COc1ccc(COC(=O)NN=C2C[C@@H](O)[C@@H](O)[C@@H]3[C@@H]4C(=O)N(C[C@@H]5CCCO5)C(=O)[C@@H]4CC[C@@H]23)cc1` displayed a composite z-score of 1.2.

`COc1ccc(COC(=O)NN=C2C[C@@H](O)[C@@H](O)[C@@H]3[C@@H]4C(=O)N(C(C)(C)C)C(=O)[C@@H]4CC[C@@H]23)cc1` displayed a composite z-score of 0.385.

Take `CCOC(=O)[C@H](CC(C)C)NC(=O)CCC1CC(OC(=O)NCc2ccc3c(c2)OCO3)CC2(CCCC(COC(=O)NCc3ccccc3)O2)O1` (stereo partly specified): the composite z-score was found to be 0.288.

For `CC(C)[C@H](NC(=O)OC(C)(C)C)[C@@H](O)CC(=O)C(C)(C)C`, the composite z-score was 0.322.

Values taken from PubChem BioAssay.
